Results on 99 compounds are retold here after PubChem BioAssay AID372 (MTDP, 2006).

Screen size: about 100,000 compounds; about 770 (0.77%) were called active. The sample as a whole holds a higher share of actives than the screen did. Values without a mark were called inactive. Rule as the data show it: active = inhibition above about 50%; inactive = the rest.

The term inhibition denotes the drop in the measured response relative to a control, in per cent.

The target of this experiment is Gag-Pol polyprotein (Human immunodeficiency virus type 1 group M subtype B (isolate HXB2)) (UniProt P04585). Kind of experiment: RNase H inhibition, HIV 1 Gag Pol polyprotein, FRET biochemical assay, screening (AID 372). The settings on record: HIV-1 RT RNase H, FRET RNA/DNA substrate fluorescence; at 10 µM; hits give high values.
For the compound `Cc1cc(C)c2oc(-c3ccc(C)c(NC(=O)c4cccs4)c3)nc2c1`, the inhibition was 15%.
Take `O=C1c2cccc3c(Cl)ccc(c23)C(=O)N1O`: the inhibition is 15%.
On to `COc1ccc([N+](=O)[O-])cc1NCc1ccccc1F`, for which the inhibition was 12%.
With `Cc1cc2c(cc1C)CN(c1cccc(C(=O)N/N=C/c3ccco3)c1)C2` the figure was 21%; with `CC1(C)C(c2ccccc2)=NC(c2ccccc2F)=[N+]1[O-]`, 0%; with `Clc1cccc(OCCCN2CCOCC2)c1Cl`, 2%.
With `O=[N+]([O-])c1ccc(OCCCCN2CCOCC2)cc1` the figure was 9%; with `Cc1ccc(C(=O)Nc2ccc(F)cc2F)cc1[N+](=O)[O-]`, 18%.
With `COc1cc(/C=C/c2nc3ccccc3c(=O)n2-c2cccc([N+](=O)[O-])c2)ccc1O`, the inhibition was 61% (active).
As to `Cc1ccc(S(=O)(=O)c2nc(Nc3ccccc3C)sc2Cl)cc1`, the inhibition is 59% (active).
With `C=CCOc1ccc(C=O)cc1I` the figure was 25%; with `CCCCNCCCOc1cc(Cl)ccc1Cl`, 57% (active).
In the case of `CCOC(=O)N1CCN(CCC(=O)Nc2ccc3c(c2)OCO3)CC1`, the inhibition is 16%.
In the case of `COc1ccc(-n2nc3cc(C)c(N)cc3n2)cc1`, the inhibition is 22%.
With `O=C1NC(=O)N(c2ccc3c(c2)OCO3)C(=O)/C1=C/c1ccc(-c2cccc([N+](=O)[O-])c2)o1` the figure was 0%; with `Cc1cccc(OCCOC(=O)Nc2ccc(Cl)c(Cl)c2)c1`, 46%.
The result for `O=C(Nc1cc(Cl)cc(Cl)c1)c1ccc(-c2ccccc2[N+](=O)[O-])o1` reads 59% (active).
With `CC1=NN(c2ccc(S(N)(=O)=O)cc2)C(=O)/C1=C\c1ccc(-c2cccc(Cl)c2C)o1` the figure was 67% (active).
Turning to `CCC(C(=O)Nc1cc(Cl)ccc1OC)c1ccccc1` (centres undefined), the inhibition is 29%.
The result for `Cc1ccc(N2C(=O)c3ccccc3C2=O)cc1C` reads 5%; that for `O=C(NC(=S)Nc1ccc2oc(-c3cc(Cl)ccc3Cl)nc2c1)c1ccc(F)cc1`, 19%; that for `COc1ccc(S(=O)(=O)n2nnc3ccccc32)c2ccccc12`, 55% (active).
With `CN1C(=O)/C(=C\c2ccc(Sc3ccc(Cl)cc3)o2)SC1=S`, the inhibition was 22%.
Regarding `CC1=NN(c2ccc(S(N)(=O)=O)cc2)C(=O)/C1=C\c1ccc(-c2cc([N+](=O)[O-])ccc2Cl)o1`, the inhibition was 46%.
In the case of `NC(=O)C1CCN(C2CC(=O)N(c3ccc(Cl)cc3)C2=O)CC1` (centres undefined), the inhibition is 12%.
With `CCN1C(=O)/C(=C2\SC(=S)N(c3ccccc3)C2=O)c2ccccc21` the figure was 4%; with `O=C(Nc1ccc2nn(-c3cccc([N+](=O)[O-])c3)nc2c1)c1ccccc1`, 22%.
The result for `O=C(NC(=S)Nc1ccc(-c2nc3ccccc3s2)cc1)c1cccc(F)c1` reads 34%; that for `Cc1ccc(SCC(=O)N2CCCC2)cc1`, 6%; that for `Cc1c(Cl)cccc1-c1ccc(C(=O)Nc2ccc3oc(-c4cccnc4)nc3c2)o1`, 42%.
Take `C=C(C)C(C)(C#CCN1CCCCC1)OC(C)=O` (centres undefined): the inhibition was 8%.
The result for `O=C1NC(=O)N(Cc2ccco2)C(=O)/C1=C\c1ccc(-c2ccc(C(=O)O)cc2)o1` reads 35%; that for `CCOc1ccc(/C=C2\C(=O)NC(=O)N(c3cc(C(F)(F)F)ccc3Cl)C2=O)cc1OC`, 11%.
With `CS(=O)(=O)N(Cc1ccc(Cl)cc1)c1ccc(C(=O)N2CCOCC2)cc1`, the inhibition is 8%.
The result for `O=C1OC(c2sc3ccccc3c2Cl)=N/C1=C/c1ccc(F)cc1` reads 1%.
Turning to `CCOc1ccc(/C=C2/SC(NC(C)=O)=NC2=O)cc1`, the inhibition is 0%.
The result for `O=C1OC2C=CC(Br)=CC2C=C1C(=O)N1CCSC1c1ccc2c3c(cccc13)CC2` (centres undefined) reads 6%; that for `COc1ccc(N(CC(=O)N2CCCCC2)S(=O)(=O)c2ccccc2[N+](=O)[O-])c(OC)c1`, 2%.
Turning to `Cc1ccc(N2NC(=O)/C(=C/c3ccc(O)cc3)C2=O)cc1C`, the inhibition was 13%.
With `COC(=O)c1ccc(-c2ccc(/C=C3/SC(=S)N(c4ccccc4)C3=O)o2)cc1` the figure was 4%; with `NC1=NC(=O)/C(=C/c2cccc(OS(=O)(=O)c3cccc([N+](=O)[O-])c3)c2)S1`, 3%.
Take `COc1cccc(/C=C2\N=C(c3cccs3)OC2=O)c1OC`: the inhibition is 8%.
`CCOc1cccc(N2C(=O)/C(=C/c3ccc(I)o3)C(=O)NC2=S)c1`: the inhibition was 39%.
With `Cc1ccc(/C=C2\SC(=S)N(CCC(=O)Nc3ccc(S(=O)(=O)Nc4nccs4)cc3)C2=O)cc1`, the inhibition was 23%.
With `CCOc1ccc(NC(=O)CN(c2ccc(Br)cc2)S(=O)(=O)c2ccccc2)cc1` the figure was 17%.
As for `COc1ccc(/C=C2\SC(=NCc3ccccc3)N(Cc3ccccc3)C2=O)cc1C(=O)O`, the inhibition was 23%.
The result for `S=C(NCc1ccccc1)N/N=C/c1ccco1` reads 22%; that for `O=S(=O)(Nc1ccccc1C(F)(F)F)c1ccccc1`, 4%; that for `CCOC(=O)c1sc(N/N=C/c2ccccc2)nc1C`, 47%.
The result for `COc1ccccc1CC(=O)Nc1ccc(F)cc1` reads 10%; that for `O=C(NC(=S)Nc1ccc2oc(-c3cccc(Cl)c3)nc2c1)c1ccc(F)cc1`, 18%.
On to `O=C(NC(=S)Nc1ccc(O)c(-c2nc3ccccc3s2)c1)c1ccc(Cl)cc1`, for which the inhibition was 54% (active).
Take `O=C(Nc1ccc(Cl)c(Cl)c1)c1cccc2ccccc12`: the inhibition is 8%.
With `N=C1S/C(=C\c2ccc3c(c2)OCO3)C(=O)N1c1ccc(F)cc1` the figure was 43%; with `CC1=C(C(=O)OCCc2ccccc2)C(c2ccccc2Br)C2=C(CC(c3ccccc3)CC2=O)N1` (centres undefined), 26%.
On to `Cc1cc(Br)ccc1N1C(=O)/C(=C/c2cccs2)C(=O)NC1=S`, for which the inhibition is 16%.
With `O=C(Nc1ccccc1Cl)ON=C1c2ccccc2-c2ccccc21` the figure was 43%; with `Cc1ccc(-c2nc(NC(=O)c3cccc(F)c3)sc2-c2ccccc2)cc1`, 16%.
The result for `COc1ccc(C(=O)NC(=S)Nc2cccc(-c3nc4cc(C)ccc4o3)c2)cc1[N+](=O)[O-]` reads 23%; that for `CCOc1ccc(C(=O)Nc2cccc(NC(=O)c3ccccc3)c2)cc1[N+](=O)[O-]`, 0%; that for `N#C/C(=C/c1ccccc1OCc1ccccc1F)c1ccc([N+](=O)[O-])cc1`, 54% (active).
The result for `O=C1NC(=O)N(c2ccccc2)C(=O)/C1=C\c1cccc(OCc2ccc(F)cc2)c1` reads 9%; that for `Cc1nnc(SCC(=O)NC(C)c2ccccc2)[nH]c1=O` (centres undefined), 0%.
As for `COc1cc(-c2nc3sc4c(c3c(=O)[nH]2)CCCC4)ccc1OCC(=O)O`, the inhibition is 5%.
Consider `Cc1cc([N+](=O)[O-])ccc1-c1ccc(/C=C2/C(=O)NC(=O)N(c3ccccc3)C2=O)o1`, for which the inhibition is 17%.
With `O=C(Nc1ccc(-c2nc3ccccc3o2)cc1)c1ccc(-c2ccc([N+](=O)[O-])cc2)o1`, the inhibition is 48%.
With `O=C1NC(=Nc2ccc(F)cc2)S/C1=C/c1ccc(-c2ccc([N+](=O)[O-])cc2)o1` the figure was 51% (active); with `CCOC(=O)C1=C(C)N(C)C(=O)NC1c1ccc2c(c1)OCO2` (centres undefined), 7%; with `Oc1ccc2ccccc2c1CN1CCOCC1`, 7%.
Take `C/C(=N\Nc1cc(-c2ccccc2)nc(-c2ccccc2)n1)c1ccc([N+](=O)[O-])cc1`: the inhibition is 3%.
With `CCN(CC)CCN1C(=O)C(=O)/C(=C(/O)c2ccccc2)C1c1cccc([N+](=O)[O-])c1` (centres undefined), the inhibition was 1%.
The result for `CC1CCN(C(=O)c2ccc(N(C)S(=O)(=O)c3ccccc3)cc2)CC1` reads 51% (active); that for `Nc1cccc(-c2nnc(-c3ccccc3)o2)c1`, 3%.
With `CCn1c(-c2ccccc2C)n[nH]c1=S` the figure was 2%; with `O=C(Cc1cccc2ccccc12)N/N=C/c1cc(Br)c(O)c(Br)c1O`, 0%; with `COc1ccc(-n2nc3ccc(NC(=O)c4ccc(C)c(C)c4)cc3n2)cc1`, 8%.
The result for `CC1CC(=O)C2=C(C1)OC(N)=C(C#N)C2c1ccc(C(F)(F)F)cc1` (centres undefined) reads 2%; that for `CCC(c1ccccc1)c1nnc(NC(=O)Nc2ccc(Cl)cc2Cl)s1` (centres undefined), 12%; that for `CCCC(C)C(=O)Nc1cccc(C)c1C` (centres undefined), 10%.
For the compound `Cc1ccc2nc(-c3cc(NC(=S)NC(=O)c4cccc(F)c4)ccc3Cl)oc2c1`, the inhibition was 51% (active).
With `O=C(Nc1cccc(Cl)c1)Nc1nc2ccc(Br)cc2s1`, the inhibition is 35%.
With `Clc1cccc(-c2nnc(-c3ccc4c(c3)OCO4)o2)c1` the figure was 15%; with `Cc1ccc(-c2cc(C(=O)N/N=C/c3ccc([N+](=O)[O-])cc3)[nH]n2)cc1`, 24%.
Turning to `COc1ccc(OCCOc2c(Cl)cc(/C=C3\SC(=S)NC3=O)cc2OC)cc1`, the inhibition was 47%.
In the case of `CCOC(=O)C1=C(C)NC2=C(C(=O)CC(c3ccc(OC)cc3)C2)C1c1ccccc1OC(C)C` (centres undefined), the inhibition is 1%.
The result for `CCc1ncc(C(O)c2ccccc2OC)n1C` (centres undefined) reads 5%.
Take `COc1ccc(CNC(=O)CN(c2ccccc2OC)S(=O)(=O)c2ccccc2)cc1`: the inhibition is 9%.
For `CC(CCC(=O)Nc1nc2ccccc2s1)CC(=O)Nc1nc2ccccc2s1` (centres undefined), the inhibition is 15%.
With `O=C(N/N=C/c1cccc(Cl)c1Cl)c1ccc(Cl)c(Cl)c1` the figure was 5%.
The result for `CC1=C(C(=O)OCc2ccccc2)C(c2ccc(C)s2)NC(=O)N1` (centres undefined) reads 55% (active); that for `COc1cc2ccccc2cc1C(=O)Nc1cccc2ccccc12`, 10%; that for `CC(C)(C)c1ccc(C(=O)NCCSc2ccc(Cl)cc2)cc1`, 19%.
Take `CCOC(=O)C1=C(C)N=c2s/c(=C\c3ccc(Br)cc3)c(=O)n2C1c1ccc(OC)c(OC)c1` (centres undefined): the inhibition was 0%.
`C=CCNC(=O)Nc1ccc2nc3c4ccccc4c4ccccc4c3nc2c1`: the inhibition was 51% (active).
With `CC1=C(C(=O)OC2CCCCCC2)C(c2ccc(C)cc2)NC(=O)N1` (centres undefined), the inhibition was 36%.
With `O=C(Nc1ccc(F)cc1)Nc1nnc(CSCc2ccccc2Cl)s1`, the inhibition was 23%.
The result for `Cc1ccc(OCC(=O)Nc2cc(C(F)(F)F)cc(C(F)(F)F)c2)cc1C` reads 0%.
With `COc1ccc(Br)c(C=Nc2cccc3nsnc23)c1O` the figure was 64% (active); with `COc1cc(/C=N/N2C(=O)C3C4C=CC(C4)C3C2=O)cc(I)c1OC` (centres undefined), 0%.
